Outcome and activity change, negative = cytotoxic data for 40 molecules are collected here from PubChem BioAssay (Tox21).

Inconclusive results are not listed. Activity calls are given as the source filed them. The call rests on the fitted dose curve; in most records, active means well fitted cell-killing curve with a large enough effect in the repeat runs; inconclusive means weak or mixed curves, or effect the other way; inactive means flat fitted curve, though single readings scatter. Non-standard residues stand in square brackets, D forms with d. Residues, ends and D or L forms follow the SMILES beside them. *: point of attachment. Sta = CC(C)C[C@H](N)[C@@H](O)CC(=O)O; Isovaleryl = CC(C)CC(=O)*
On the % scale 0 is the no-effect control and ±100 the full control effect.

This test in a line: qHTS RealTime-Glo MT Cell Viability Assay in HepG2 cells - 40 hour (AID 1224870). Further: nearly all actives have a fitted effect of over 50% in size. To be noted: RealTime-Glo luminescence; series mostly up to 76.8 µM. From the text: National Center for Advancing Translational Sciences [NCATS]
NIH Chemical Genomics Center [NCGC]
U.S. Environmental Protection Agency [EPA]
National Institutes of Environmental Health Sciences [NIEHS]
National Toxicology Program [NTP]
U.S. Food and Drug Administration [FDA]
Measure of cell viability is critical in the cell-base assay. Analysis of cell viability is necessary for the characterization of cell responses to cytotoxic drugs and environmental stress. A RealTime-Glo MT Cell Viability Assay to monitor cell viability in real time of continues cell culture during 40 hours of compound treatment was used to screen Tox21 10K library compounds in HepG2 cells. The RealTime-Glo MT Cell Viability Assay is a nonlytic, homogeneous, bioluminescent method to measure cell viability in real time using a simple, plate-based method. The assay involves adding NanoLuc luciferase and a cell-permeant prosubstrate to cells in culture. Viable cells reduce the proprietary prosubstrate to generate a substrate for NanoLuc luciferase. This substrate diffuses from cells into the surrounding culture medium, where it is rapidly used by the NanoLuc Enzyme to produce a luminescent signal. The signal correlates with the number of viable cells, making the assay well suited for cytotoxicity studies.
Tox21 Assay Protocol Summary:
The mixture of HepG2 cell suspension and reagents were dispensed at 600cells/6 ul/well in 1536-well tissue culture treated black solid bottom plates using a Multidrop dispenser. After the assay plates were incubated at a 37 C/5% CO2 incubator for 5 hours, 23 nL of compounds dissolved in DMSO, positive and negative controls was transferred to the assay plate by a pintool work station. The plates were incubated at 37 C for 40 hours. The luminescence intensity were measured at 0h, 8h, 16h, 24h, 32h and 40h time points using ViewLux plate reader during compound treatment.
(In general: qHTS replaces the single test concentration by a dilution series.)
For `COc1cc(S(N)(=O)=O)cc(C(=O)O)c1OC`, the molecule was classed as inactive.

As for `CCOC(=O)c1ccc(N(C)C)cc1`, the outcome was inactive.

Regarding `NCC1CCC(C(=O)Oc2ccc(CCC(=O)O)cc2)CC1` (stereo not given), the molecule was called inactive.

`O=C(O)CCC(=O)Nc1ccc(S(=O)(=O)Nc2nccs2)cc1`: the outcome was inactive.

With `CCN1CCN(C(=O)N[C@@H](C(=O)N[C@@H]2C(=O)N3C(C(=O)O)=C(CSc4nnnn4C)CS[C@H]23)c2ccc(O)cc2)C(=O)C1=O`, the molecule was classed as inactive.

Regarding `CC(C)CC(=O)N[C@H](C(=O)N[C@H](C(=O)N[C@@H](CC(C)C)[C@@H](O)CC(=O)N[C@@H](C)C(=O)N[C@@H](CC(C)C)[C@@H](O)CC(=O)O)C(C)C)C(C)C` (Isovaleryl-VV[Sta]A[Sta]-OH), the call was inactive.

`N=C(N)N`: the call was inactive.

In the case of `CC(=O)OC/C=C(/C)CCC=C(C)C`, the molecule was called inactive.

With `CCCCNCC`, the molecule was called inactive.

With `Cc1ccc(O)c([N+](=O)[O-])c1`, the result was inactive.

With `CNC(=O)c1c(I)c(NC(C)=O)c(I)c(C(=O)O)c1I`, the molecule was called inactive.

For `CC(C)CC(O)Cc1ccccc1` (stereo not given), the molecule was called inactive.

As to `C[C@@H]1NC(=O)[C@@H](N)CNC(=O)[C@H](C2CCNC(N)=N2)NC(=O)/C(=C/NC(N)=O)NC(=O)[C@H](CNC(=O)C[C@@H](N)CCCN)NC1=O` (stereo not given in full), the activity change, negative = cytotoxic was 3.51% [at 0.29 µM] (inactive).

For the molecule `CC(C)(C)C(=O)CC(=O)C(C)(C)C`, the call was inactive.

For `COC(=O)C(c1ccccc1Cl)N1CCc2sccc2C1` (stereo not given), the call was inactive.

With `CCOC(=O)CN1CCCC1=O`, the molecule was classed as inactive.

Regarding `CN(C)CCc1c[nH]c2ccc(C[C@H]3COC(=O)N3)cc12`, the molecule was classed as inactive.

As for `CCCCCCC(=O)c1ccccc1`, the molecule was called inactive.

Consider `CCCCCCC(O)CO` (stereo not given), for which the call was inactive.

On to `CC1(C)C(=O)C(C)(C)C1=O`, for which the result was inactive.

On to `N=C(N)N1CCc2ccccc2C1`, for which the activity change, negative = cytotoxic is 0.674% [at 6.97 µM] (inactive).

For the molecule `N#CC1(N)CCCCC1`, the molecule was classed as inactive.

Take `C/C(=N\O)c1ccc(OCC(=O)N2CCCCC2)cc1`: the outcome was inactive.

As for `CC/C=C\CCCCCCCCCCOC(C)=O`, the outcome was inactive.

Regarding `O=P(O)(O)C(O)(Cc1cccnc1)P(=O)(O)O`, the call was inactive.

Consider `CCCCC(O)/C=C(C)/C=C/C=C/C(=O)N1CCCC1=O` (stereo not given), for which the outcome was inactive.

Consider `CCN1CCN(C(=O)N[C@@H](C(=O)N[C@@H]2C(=O)N3[C@@H]2SC(C)(C)[C@H]3C(=O)O)c2ccccc2)C(=O)C1=O`, for which the outcome was inactive.

On to `CCCCCCCCCCCCCCBr`, for which the result was inactive.

As for `COc1cc(NS(=O)(=O)c2ccc(N)cc2)ncn1`, the molecule was classed as inactive.

For `C[C@@H](CN1CC(=O)NC(=O)C1)N1CC(=O)NC(=O)C1`, the call was inactive.

Turning to `CCOc1ccccc1OCCN[C@H](C)Cc1ccc(OC)c(S(N)(=O)=O)c1`, the result was inactive.

`COC(=O)c1c(C)cc(O)c(C)c1O`: the molecule was called inactive.

`C=C(C)C(=O)OCCCC`: the molecule was called inactive.

Regarding `COc1cnc(NS(=O)(=O)c2ccc(N)cc2)nc1`, the molecule was classed as inactive.

With `CC(O)CCCCn1c(=O)c2c(ncn2C)n(C)c1=O` (stereo not given), the outcome was inactive.

`C=CCON/C(CCC)=C1\C(=O)CC(C)(C)C(C(=O)OC)=C1O`: the molecule was classed as inactive.

Take `O=C(O)Cc1c(Cl)ccc(Cl)c1Cl`: the outcome was inactive.

`CCCCCCCCOCCC#N`: the molecule was called inactive.

Turning to `Cc1cc2c(cc1CC(=O)c1sccc1S(=O)(=O)Nc1onc(C)c1Cl)OCO2`, the molecule was classed as inactive.

In the case of `CC(C)(C)C(=O)NCCCC(=O)O`, the molecule was classed as inactive.
